Consider 5 compounds from PubChem BioAssay (EPA / NIEHS).

Activity calls are given as the source filed them. The calls were made as follows: active = hit-call score of the fitted dose curve at least 0.9, where 1 is the maximum; inactive = score below 0.9.

The AC50 is the midpoint of the concentration-response curve, whichever way the signal moves.

What all share (settings): mRNA level, 48 h; actives raise or lower the signal
Read-out in experiment [1]: growth arrest and DNA damage 45 (GADD45B), GADD45B (gene 4616)
Kind of experiment: LTEA_HepaRG_GADD45B: Life Technologies and Expression Analysis (LTEA) Assay for growth arrest and DNA damage 45 (GADD45B) using HepaRG (AID 2283461). The essentials: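 Differentiated HepaRG cells, plated 48 h then switched to serum-free induction medium, were exposed 48 h in duplicate to eight half-log concentrations from 100 uM in 0.5% DMSO; mRNA quantified by qRT-PCR, normalized to ACTB/GAPDH/POLR2A, bidirectional fit versus DMSO.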

Read-out in experiment [2]: ABC Transporter (ABCC3), ABCC3 (gene 8714)
Kind of experiment: LTEA_HepaRG_ABCC3: Life Technologies and Expression Analysis (LTEA) Assay for ABC Transporter (ABCC3) using HepaRG (AID 2283462). The essentials: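 HepaRG cells in serum-free induction medium were exposed for 48 h in duplicate to 8-point half-log concentrations topping at 100 uM in 0.5% DMSO. ABCC3 mRNA was measured by qRT-PCR normalized to ACTB, GAPDH and POLR2A, with bidirectional fitting versus DMSO.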

Read-out in experiment [3]: ABC Transporter (ABCB11), ABCB11 (gene 8647)
Kind of experiment: LTEA_HepaRG_ABCB11: Life Technologies and Expression Analysis (LTEA) Assay for ABC Transporter (ABCB11) using HepaRG (AID 2283463). The gist of the method: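 ABCB11 transcript levels are read by Fluidigm TaqMan qRT-PCR after 48 h chemical treatment of human HepaRG cells. Concentrations span 100 uM downward in half-log steps with 0.5% DMSO; gain or loss is fitted against DMSO controls.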

Read-out in experiment [4]: Broad substrate specificity ATP-binding cassette transporter ABCG2 (Homo sapiens) (UniProt Q9UNQ0)
As to the kind of experiment: LTEA_HepaRG_ABCG2: Life Technologies and Expression Analysis (LTEA) Assay for ABC Transporter (ABCG2) using HepaRG (AID 2283465). The essentials: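 Read-out is ABCG2 mRNA induction or loss quantified by qRT-PCR after 48 h chemical treatment of human HepaRG cells, normalized to three housekeeping genes. Concentrations reached 100 uM top in half-log steps; fitting was bidirectional against 0.5% DMSO.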

Read-out in experiment [5]: ATP-citrate lyase (ACLY), ACLY (gene 47)
As to the kind of experiment: LTEA_HepaRG_ACLY: Life Technologies and Expression Analysis (LTEA) Assay for ATP-citrate lyase (ACLY) using HepaRG (AID 2283466). The essentials:
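HepaRG, 48 h exposure, 8-pt half-log dilutions (top 100 uM), 0.5% DMSO. Readout: ACLY mRNA, TaqMan qRT-PCR, housekeeping-normalized (ACTB/GAPDH/POLR2A). Bidirectional curve fit vs DMSO.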

Read-out in experiment [6]: Peroxisomal acyl-coenzyme A oxidase 1 (ACOX1) gene, ACOX1 (gene 51)
Kind of experiment: LTEA_HepaRG_ACOX1: Life Technologies and Expression Analysis (LTEA) Assay for Peroxisomal acyl-coenzyme A oxidase 1 (ACOX1) gene using HepaRG (AID 2283467). The gist of the method:
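Measured by qRT-PCR against three housekeeping genes: ACOX1 transcript change in human HepaRG cells after 48 h dosing. Concentrations ran up to 100 uM in half-log steps. Curves were fitted bidirectionally relative to 0.5% DMSO.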

Read-out in experiment [7]: Alkaline Phosphatase, Placental (ALPP) gene, ALPP (gene 250)
Kind of experiment: LTEA_HepaRG_ALPP: Life Technologies and Expression Analysis (LTEA) Assay for Alkaline Phosphatase, Placental (ALPP) gene using HepaRG (AID 2283468). The essentials: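 Differentiated human HepaRG cells were plated and cultured 48 h, then exposed in duplicate for 48 h in serum-free induction medium to eight half-log concentrations from 100 uM in 0.5% DMSO. ALPP mRNA was measured by TaqMan qRT-PCR, normalized to ACTB, GAPDH, POLR2A.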

Read-out in experiment [8]: Bcl-2 (BAX) gene, BAX (gene 581)
As to the kind of experiment: LTEA_HepaRG_BAX: Life Technologies and Expression Analysis (LTEA) Assay for Bcl-2 (BAX) gene using HepaRG (AID 2283470). The essentials:
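Concentration-response endpoint fitted in both directions relative to 0.5% DMSO vehicle. Human HepaRG cultures receive test chemicals for 48 h at up to 100 uM; BAX mRNA is quantified by qRT-PCR against housekeeping genes.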

Read-out in experiment [9]: Alpha-fetoprotein (AFP) gene, AFP (gene 174)
As to the kind of experiment: LTEA_HepaRG_AFP: Life Technologies and Expression Analysis (LTEA) Assay for Alpha-fetoprotein (AFP) gene using HepaRG (AID 2283472). The essentials:
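After a 48 h plating period, cells are moved to serum-free induction medium and dosed in duplicate (100 uM maximum, half-log dilutions, 0.5% DMSO) for another 48 h. Total RNA goes to TaqMan qRT-PCR; AFP signal is housekeeping-normalized.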

Read-out in another experiment: BCL2L11 (gene 10018)
As to the kind of experiment: LTEA_HepaRG_BCL2L11: Life Technologies and Expression Analysis (LTEA) Assay for Bcl-2 (BCL2L11) gene using HepaRG (AID 2283473). The gist of the method: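 Differentiated human HepaRG cells in serum-free induction medium were exposed in duplicate for 48 h to eight concentrations (top 100 uM, half-log steps, 0.5% DMSO). BCL2L11 mRNA was quantified by TaqMan qRT-PCR, normalized to ACTB/GAPDH/POLR2A, bidirectional fit versus DMSO.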

Read-out in experiment [10]: Apoptosis regulator Bcl-2 (Homo sapiens) (UniProt P10415)
Kind of experiment: LTEA_HepaRG_BCL2: Life Technologies and Expression Analysis (LTEA) Assay for Bcl-2 gene using HepaRG (AID 2283475). The gist of the method: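 Expression change of BCL2 mRNA in HepaRG after 48 h dosing, quantified by TaqMan qRT-PCR against three endogenous controls. Concentration-response used eight points up to 100 uM, vehicle 0.5% DMSO.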

Read-out in experiment [11]: Bcl-2 (BID) gene, BID (gene 637)
As to the kind of experiment: LTEA_HepaRG_BID: Life Technologies and Expression Analysis (LTEA) Assay for Bcl-2 (BID) gene using HepaRG (AID 2283476). The gist of the method: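 Gain or loss of BID expression is fitted relative to 0.5% DMSO vehicle. Human HepaRG liver cells received a 48 h chemical exposure over an eight-point concentration range.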

Read-out in the next experiment: Caspase-3 (Homo sapiens) (UniProt P42574)
As to the kind of experiment: LTEA_HepaRG_CASP3: Life Technologies and Expression Analysis (LTEA) Assay for cysteine-aspartic acid protease (CASP3) using HepaRG (AID 2283477). The gist of the method: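 Differentiated human HepaRG cells in serum-free induction medium were exposed 48 h to 8-point half-log concentrations from 100 uM (0.5% DMSO vehicle). CASP3 mRNA was measured by qRT-PCR, normalised to ACTB, GAPDH and POLR2A, with bidirectional fitting against DMSO.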

Read-out in experiment [12]: Cytochrome P450 (CYP24A1), CYP24A1 (gene 1591)
Kind of experiment: LTEA_HepaRG_CYP24A1: Life Technologies and Expression Analysis (LTEA) Assay for Cytochrome P450 (CYP24A1) using HepaRG (AID 2283478). The essentials: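 Differentiated HepaRG cells, pre-cultured 48 h, were exposed in duplicate for 48 h in serum-free induction medium to 8 half-log concentrations (top 100 uM, 0.5% DMSO). CYP24A1 mRNA was quantified by TaqMan qRT-PCR, normalized to ACTB/GAPDH/POLR2A, fitted bidirectionally versus DMSO.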

Read-out in experiment [13]: Cytochrome P450 (CYP1A2), CYP1A2 (gene 1544)
Kind of experiment: LTEA_HepaRG_CYP1A2: Life Technologies and Expression Analysis (LTEA) Assay for Cytochrome P450 (CYP1A2) using HepaRG (AID 2283479). The essentials:
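Differentiated human HepaRG cells in serum-free induction medium were exposed in duplicate for 48 h to 8-point half-log concentrations up to 100 uM in 0.5% DMSO. CYP1A2 mRNA measured by qRT-PCR, normalized to ACTB, GAPDH, POLR2A; bidirectional fit vs DMSO.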

Read-out in experiment [14]: cysteine-aspartic acid protease (CASP8), CASP8 (gene 841)
Kind of experiment: LTEA_HepaRG_CASP8: Life Technologies and Expression Analysis (LTEA) Assay for cysteine-aspartic acid protease (CASP8) using HepaRG (AID 2283480). The gist of the method: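 HepaRG, 48 h exposure, duplicate wells; 8 conc, half-log from 100 uM, 0.5% DMSO. Serum-free induction medium. CASP8 mRNA by TaqMan qRT-PCR, norm. ACTB/GAPDH/POLR2A; gain/loss fitted vs DMSO.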

Read-out in experiment [15]: ABC Transporter (ABCC2), ABCC2 (gene 1244)
Kind of experiment: LTEA_HepaRG_ABCC2: Life Technologies and Expression Analysis (LTEA) Assay for ABC Transporter (ABCC2) using HepaRG (AID 2283464). The gist of the method: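 HepaRG cells were plated 48 h, switched to serum-free induction medium, then exposed in duplicate for 48 h to 8 concentrations (top 100 uM, half-log steps, 0.5% DMSO). ABCC2 mRNA was measured by qRT-PCR normalized to ACTB/GAPDH/POLR2A; bidirectional fitting versus DMSO.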

Read-out in experiment [16]: Bcl-2 (BAD) gene, BAD (gene 572)
As to the kind of experiment: LTEA_HepaRG_BAD: Life Technologies and Expression Analysis (LTEA) Assay for Bcl-2 (BAD) gene using HepaRG (AID 2283469). The gist of the method:
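BAD transcript change, measured by qRT-PCR against three housekeeping genes and fitted in both directions relative to 0.5% DMSO, after 48 h chemical treatment of human HepaRG liver cells at concentrations up to 100 uM.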

Read-out in experiment [17]: adenosine kinase (ADK) gene, ADK (gene 132)
Kind of experiment: LTEA_HepaRG_ADK: Life Technologies and Expression Analysis (LTEA) Assay for adenosine kinase (ADK) gene using HepaRG (AID 2283471). The essentials: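 Read-out is ADK transcript level measured by qRT-PCR and normalised to three housekeeping genes. Cells are human HepaRG, dosed for 48 h at up to 100 uM in 0.5% DMSO. Gain or loss of signal is fitted against DMSO controls.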

Read-out in experiment [18]: Apolipoprotein A-V (APOA5) gene, APOA5 (gene 116519)
Kind of experiment: LTEA_HepaRG_APOA5: Life Technologies and Expression Analysis (LTEA) Assay for Apolipoprotein A-V (APOA5) gene using HepaRG (AID 2283474). The gist of the method:
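Differentiated human HepaRG cells were exposed in duplicate for 48 h to eight half-log concentrations from 100 uM in 0.5% DMSO. APOA5 mRNA was quantified by TaqMan qRT-PCR, normalized to ACTB, GAPDH and POLR2A, and fitted bidirectionally against DMSO.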

Chain of Apoptosis regulator Bcl-2 (Homo sapiens) (P10415 whole entry, looked up): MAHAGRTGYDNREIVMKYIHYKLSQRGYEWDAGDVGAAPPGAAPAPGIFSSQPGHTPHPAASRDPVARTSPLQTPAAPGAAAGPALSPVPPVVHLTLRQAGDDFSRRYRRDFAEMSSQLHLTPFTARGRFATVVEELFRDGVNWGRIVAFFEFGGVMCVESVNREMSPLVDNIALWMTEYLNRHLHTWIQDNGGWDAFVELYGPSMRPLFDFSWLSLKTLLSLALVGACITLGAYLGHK
Chain of Broad substrate specificity ATP-binding cassette transporter ABCG2 (Homo sapiens) (Q9UNQ0 whole entry, looked up): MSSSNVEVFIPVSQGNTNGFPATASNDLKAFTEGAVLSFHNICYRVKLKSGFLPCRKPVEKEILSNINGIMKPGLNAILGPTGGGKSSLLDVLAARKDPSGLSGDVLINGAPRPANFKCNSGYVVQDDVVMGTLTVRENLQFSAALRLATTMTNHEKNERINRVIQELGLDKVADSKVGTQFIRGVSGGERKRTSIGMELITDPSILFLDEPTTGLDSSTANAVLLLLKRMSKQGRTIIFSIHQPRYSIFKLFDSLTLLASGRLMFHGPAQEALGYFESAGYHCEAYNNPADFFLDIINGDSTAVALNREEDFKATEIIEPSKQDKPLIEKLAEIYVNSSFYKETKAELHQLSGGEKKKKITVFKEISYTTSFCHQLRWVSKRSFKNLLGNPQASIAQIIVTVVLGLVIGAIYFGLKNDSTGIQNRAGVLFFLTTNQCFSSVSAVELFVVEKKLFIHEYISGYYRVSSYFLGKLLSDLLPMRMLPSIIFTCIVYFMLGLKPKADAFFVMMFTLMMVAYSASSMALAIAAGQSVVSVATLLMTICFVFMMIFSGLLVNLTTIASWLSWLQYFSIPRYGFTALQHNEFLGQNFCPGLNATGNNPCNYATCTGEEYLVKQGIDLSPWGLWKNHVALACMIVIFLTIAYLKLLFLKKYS
Chain of Caspase-3 (Homo sapiens) (P42574 whole entry, looked up): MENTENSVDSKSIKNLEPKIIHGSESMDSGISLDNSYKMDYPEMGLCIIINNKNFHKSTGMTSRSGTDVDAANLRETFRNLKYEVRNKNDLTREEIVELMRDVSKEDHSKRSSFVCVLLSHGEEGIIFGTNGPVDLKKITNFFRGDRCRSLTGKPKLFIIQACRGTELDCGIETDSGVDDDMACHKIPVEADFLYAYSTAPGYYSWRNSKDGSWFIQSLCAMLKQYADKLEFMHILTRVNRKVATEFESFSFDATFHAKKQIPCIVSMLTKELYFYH

Turning to `C=CN1CCCC1=O`, the compound was called inactive in experiment [1], in [2], in experiment [3], in experiment [4], in [5] and in [6]. Moreover, the result (in [7]; in experiment [8]; in experiment [9]; with BCL2L11 (gene 10018); in experiment [10]; in [11]) was inactive. The call (with Caspase-3 (Homo sapiens); in experiment [12]; in experiment [13]; in [14]) was inactive.

On to `CCCCCCCC/C=C\CCCCCCCC(=O)OC[C@@H](O)[C@H]1OC[C@H](O)[C@H]1O`, for which the outcome in experiment [1], in experiment [2], in [3], in [15], in [4] and in experiment [5] was inactive. Moreover, the compound was classed as inactive in experiment [6], in experiment [7], in experiment [16], in [8], in experiment [17] and in experiment [9]. Also, the result (in the experiment with BCL2L11 (gene 10018); in experiment [10]; in [11]; in the experiment with Caspase-3 (Homo sapiens); in experiment [12]; in experiment [13]) was inactive. In addition, the compound was called inactive in experiment [14].

Regarding `OCC(CO)(CO)CO`, the call in [1], in experiment [2], in experiment [3], in experiment [4], in experiment [5] and in [6] was inactive. Moreover, the call (in experiment [7]; in experiment [16]; in experiment [8]; in [17]; in [9]; with BCL2L11 (gene 10018)) was inactive. Besides, the outcome (in [10]; in experiment [11]; in the experiment with Caspase-3 (Homo sapiens); in [12]; in [13]; in [14]) was inactive.

`Cn1cc[nH]c1=S`: the call in experiment [1], in [2], in experiment [3], in experiment [4], in experiment [5] and in experiment [6] was inactive. The compound was classed as inactive (in experiment [7]; in experiment [16]; in [8]; in [9]; with BCL2L11 (gene 10018); in experiment [10]). Besides, the outcome (in experiment [11]; with Caspase-3 (Homo sapiens); in experiment [12]; in experiment [14]) was inactive.

In the case of `C=CCc1cc(S(=O)(=O)c2ccc(O)c(CC=C)c2)ccc1O`, the call in [1], in experiment [2], in experiment [4], in experiment [5], in [8] and in experiment [17] was inactive. Further, the result (in the experiment with BCL2L11 (gene 10018); in experiment [10]; in [11]; in the experiment with Caspase-3 (Homo sapiens); in experiment [12]; in [14]) was inactive. For the same compound, the AC50 in experiment [3] was 81.6 µM (active); in experiment [6], 79.8 µM (active); in experiment [7], 50 µM (active); in experiment [9], 79.1 µM (active); in experiment [18], 89 µM (active); in experiment [13] it was 8.77 µM (active).
